High-throughput results from PubChem.
Only some compounds are listed: those with a hit (about 9.4% of all), similar ones and a draw of the others.
Pf growth 96h: P. falciparum growth inhibition at 96 hours; P. falciparum luciferase reporter growth, 96 h; 6.9% of 320,000 active; Potency, µM (series often up to 28.7 µM), inactives show top-dose activity change, negative = inhibition, hits mostly inhibitors; note: % is set by controls: 0 for no effect and ±100 for the full control effect
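Delayed-death screen, second-generation endpoint: infected erythrocytes, 2% hematocrit, 0.05% parasitemia final; 96 hours at 37 C, 5% CO2; luciferase detection reagent; luminescence decrease equals reduced growth.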
AMA1-RON2 inh: AMA1-RON2 (P. falciparum) interaction inhibition; AID 720542; AlphaScreen AMA1-biotinylated RON2 peptide binding; 0.2% of 360,000 active; Potency, µM (top dose mostly 58.2 µM), for the others: at the top dose activity change, negative = inhibition, most hits filed as inhibitors;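 note: 0% = vehicle wells and -100% = peptide control; nearly all actives have a fitted effect of over 45% in size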
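AMA1 (3D7) with his tag at 25 nM final met compounds first, then biotinylated RON2 peptide at 25 nM; detection used donor plus acceptor beads, 10 µg/mL apiece, read by AlphaScreen after 30 min at room temperature.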
SARS PLpro yeast: SARS-CoV PLP inhibition in yeast; S. cerevisiae expressing SARS-CoV PLpro, growth rescue; Potency, µM (titrated, usually from 32.9 µM), for the others: top-dose activity, positive = growth rescue, usual class: activators; 0.19% of 330,000 active; AID 485353; calls by dose curve; note: 0% is about no effect; nearly all actives have a fitted effect of over 55% in size
Pf growth 48h: P. falciparum growth inhibition at 48 hours (one generation); P. falciparum luciferase growth in erythrocytes, 48 h; Potency, µM (titrated, usually from 28.7 µM), inactives show top-dose activity change, negative = inhibition, most hits filed as inhibitors; 5.9% of 310,000 active; AID 504832; note: % is set by controls: 0 for no effect and ±100 for the full control effect
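Growth was read as firefly luciferase luminescence after a 48 h, 37 C, 5% CO2 exposure of compounds to reporter-bearing P. falciparum cultures (0.1% parasitemia, 2% hematocrit final) in Albumax-supplemented RPMI 1640.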
* hit, by the source's call; ? = inconclusive; nt = no result shown; [ ] = remark or other dose. Unless noted, calls come from the whole dose curve; as a rule, active = well fitted curve in the direction sought with a large enough effect; inconclusive = small, poorly fitted or top-dose-only effect, or another doubt; inactive = no such curve, though single readings can be large; an effect the other way counts as inactive or inconclusive. Potency is the fitted concentration of half-maximal effect.

SMILES	Pf growth 96h	AMA1-RON2 inh	SARS PLpro yeast	Pf growth 48h
COC(=O)c1ccc(NC(=O)CC2C(=O)N(c3ccc(C)cc3)C(=O)N2CC(C)C)cc1 (stereo not drawn)	?	-9.3%	3.3%	nt
CC[C@H]1CN2CCc3cc(OC)c(OC)cc3C2C[C@@H]1C[C@H]1NCCc2cc(OC)c(OC)cc21 (stereo partly drawn)	0.0465µM*	-15.3%	nt	0.0522µM*
CCN(CC)CCN1C(=O)c2ccccc2NC1c1ccc(N(C)C)cc1 (stereo not drawn)	nt	-4.2%	-16.9%	0.415µM*
CCOC(=O)N1CCN(C(=O)c2ccc(CNS(=O)(=O)c3ccc(NC(C)=O)cc3)cc2)CC1	?	-6.8%	20.0%	-3.6%
COc1cc(CCC(=O)N2CCN(c3ccc([N+](=O)[O-])cc3)CC2)cc(OC)c1OC	?	11.1%	-2.5%	?
CCOC(=O)C1CCN(CC(=O)c2c(C)[nH]c3cc(C)ccc23)CC1	89.0%	-4.3%	-5.1%	-29.9%
CN(C)CCCNC(=O)/C(=N\O)c1ccccc1	nt	10.1%	2.7%	6.0%
NC(=O)c1cccc(CC(=O)c2ccccc2)c1	14.9%	4.8%	3.6%	13.4%
CCOC(=O)N1CCC(NC(=O)c2ccc(CO)c(C(=O)NC3CCN(C(=O)OCC)CC3)c2)CC1	?	-2.5%	-1.2%	?
COc1ccc(C(=S)N2CCCC2)cc1	0.8%	-11.9%	28.2%	3.8%
CSc1nc2nc(C(F)(F)F)cc(-c3ccccc3)n2n1	2.94µM*	7.4%	11.2%	nt
Cc1cnc(NC(=O)c2ccc(-c3nc4ccccc4s3)o2)s1	11.3%	86.8%	1.3%	0.0%
Cc1ccc(CN2CCNC(=O)C2CC(=O)N(C)C(C2CC2)C2CC2)o1 (stereo not drawn)	13.1µM*	3.0%	1.2%	31.3%
CCOc1ccccc1NC(=O)C(OC(=O)c1ccc(O)cc1)c1ccccc1 (stereo not drawn)	?	0.5%[2.32 µM]	-56.5%	11.7µM*
O=C(NC(=S)N(CCO)Cc1ccccc1)c1cc(Br)ccc1Cl	14.3%	71.0%	0.0%	?
C=CCC1(CC=C)CCCN1C(=O)c1cc(COc2ccccc2SC)on1	-12.1%	-3.6%	0.9%	14.7µM*
Cc1ccccc1OCCC(=O)N(Cc1ccccc1)c1c(N)n(Cc2ccccc2)c(=O)[nH]c1=O	?	10.8%	-10.4%	?
CCc1c(C)c(C#N)c2nc3ccccc3n2c1NC	-17.2%	1.1%	1.5%	-12.0%
COC(=O)[C@]1(C)N[C@H](c2ccc(-c3ccc(Cl)c(Cl)c3)c(OC)c2)[C@@H]2C(=O)N(C)C(=O)[C@@H]21	3.29µM*	-16.2%	-0.3%	5.22µM*
O=C(Nc1ccc(N2CCN(C(=O)c3ccco3)CC2)cc1)c1ccc(Br)cc1	?	-7.6%	11.1%	?
O=C(COC(=O)c1ccc(O)cc1)Nc1cccc(S(=O)(=O)NC2=NCCC2)c1	6.57µM*	-6.5%	-2.3%	?
Cc1c(C(=O)NNC(=O)c2csc(N3CCOCC3)n2)oc2ccc(Br)cc12	nt	121.1%	nt	nt
COc1cc(NC(C)CCc2ccccc2)cc(OC)c1OC (stereo not drawn)	3.7µM*	-19.2%	2.7%	-21.7%
CCOC(=O)C1CCCN(C(=O)c2ccc(S(=O)(=O)NCc3ccco3)cc2)C1 (stereo not drawn)	11.7µM*	-11.5%	-13.3%	?
NC(=O)c1ccc(NC(=O)COC(=O)CCC2CCCCC2)cc1	nt	-9.2%	-1.5%	nt
SMILES	Pf growth 96h	AMA1-RON2 inh	SARS PLpro yeast	Pf growth 48h
CCCCCCNC(=O)c1cn(CC)c2cc(N3CCN(C)CC3)c(F)cc2c1=O	2.62µM*	-9.2%	0.0%	4.65µM*
COc1ccccc1C(=O)NCC(=O)N/N=C/c1cccc(Cl)c1	2.08µM*	7.0%	2.6%	5.1%
COCCNC(=O)c1cccc(OC2CCN(Cc3ccc(C(=O)OC)cc3)CC2)c1	?	29.9%	-0.7%	?
CN(C)C(CNC(=S)Nc1ccccc1)c1cccnc1 (stereo not drawn)	42.1%	-11.0%[2.32 µM]	2.4%	13.4%
Cc1ccc(-c2nc(CSCC(=O)N3CCN(c4ccccn4)CC3)c(C)o2)cc1	10.4µM*	-4.8%	-7.6%	nt
COc1ccc(N=C2SC(C(=O)Nc3ccc(C(=O)O)cc3)CC(=O)N2Cc2cccs2)cc1 (stereo not drawn)	7.38µM*	-7.8%	0.1%	?
